ADAM17 inh = ADAM17 inhibition, QFRET primary screen; P78536; recombinant ADAM17, EDANS/DABCYL FRET peptide cleavage; inhibition, % at 6.95 µM; actives 0.83% (n = 370,000);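 active = inhibition above the mean of compounds lying between control limits plus 3 SD, set per campaign, cut at about 8.5% in these data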;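 note: 0% = DMSO-only wells as the low control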
Pemphigus Ab inh = blocks pemphigus antibody binding to human desmoglein-3 | P32926 | DSG3-coupled beads, scFv-anti-DSG3-GFP binding, flow cytometry; hits give low values | binding (percent of control), % at 10 µM | actives 0.48% (n = 310,000);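 active = binding more than 3 SD below its plate's average and above zero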;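 note: hits lower antibody fragment binding to DSG3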
ADAM10 inh = inhibitors of human ADAM10; O14672; recombinant ADAM10, EDANS/DABCYL FRET peptide cleavage, 3 h; inhibition, % at 7 µM; actives 0.62% (n = 370,000); AID 720582;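 active = inhibition above a per-campaign cutoff equal to the mean of compounds falling between control-based bounds plus 3 SD, cut at about 20% in these data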;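 note: 0% = DMSO wells while the 100% control is not disclosed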
Target sequence (O14672 214-748 limits assumed): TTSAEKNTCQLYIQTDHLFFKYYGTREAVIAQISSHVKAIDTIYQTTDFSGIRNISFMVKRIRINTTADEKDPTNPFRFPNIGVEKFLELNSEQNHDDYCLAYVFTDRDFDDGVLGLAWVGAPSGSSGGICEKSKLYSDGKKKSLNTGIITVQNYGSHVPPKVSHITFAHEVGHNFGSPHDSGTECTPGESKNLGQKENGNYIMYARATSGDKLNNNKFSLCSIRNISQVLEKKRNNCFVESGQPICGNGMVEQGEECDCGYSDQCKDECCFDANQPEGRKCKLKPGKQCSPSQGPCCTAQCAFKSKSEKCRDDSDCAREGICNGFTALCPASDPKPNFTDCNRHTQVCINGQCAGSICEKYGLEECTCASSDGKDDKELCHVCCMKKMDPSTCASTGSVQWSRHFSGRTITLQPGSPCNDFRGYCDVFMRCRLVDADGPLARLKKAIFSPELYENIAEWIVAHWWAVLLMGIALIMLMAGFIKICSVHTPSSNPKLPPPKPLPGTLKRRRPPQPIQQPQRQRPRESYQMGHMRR
MPTP inh = permeability transition pore inhibition; isolated mouse mitochondria, Ca2+ swelling absorbance, 30 min; inhibition, % at 10 µM; actives 1.4% (n = 360,000); AID 602449;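 active = inhibition of 50% or more, scaled per plate between neutral and stimulator controls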;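 note: 0% = DMSO wells given calcium and 100% = 1 mM EGTA wells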
rCAG binder = molecules binding r(CAG) RNA repeats | r(CAG) RNA repeat, TO-PRO-1 dye displacement fluorescence | inhibition, % at 3 µM | actives 1.3% (n = 370,000);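 active = inhibition above the plate cutoff, the mean of all test compounds on that plate plus 3 SD, cut at about 35% in these data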;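 note: 0% = DMSO alone and 100% = 100 µM mitoxantrone as full dye displacement; higher means more dye released from RNA so lower well fluorescence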
proKLK7 act = activators of human kallikrein-7 zymogen. P49862. purified proKLK7, EDANS-DABCYL substrate fluorescence; 100% is mature enzyme control, 0% vehicle. activation, % at 7 µM. actives 0.9% (n = 370,000). AID 652039;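 active = activation above the mean of all tested compounds plus 3 SD, computed per campaign excluding outliers beyond control limits, cut at about 13% in these data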
KLK7 act conf = confirmation of human kallikrein-7 zymogen activators. shares compounds with proKLK7 act. purified proKLK7, EDANS-DABCYL substrate fluorescence; scaled: vehicle 0, mature enzyme 100. AID 686949. activation, % at 7 µM. actives 68% (n = 3,200);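 active = activation, as change over the incubation, above the mean of all tested compounds plus 3 SD, cut at about 13% in these data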
EDANS interfere = fluorescence interference counter-screen for KLK7 activators; AID 686952; shares compounds with proKLK7 act; actives 80% (n = 3,200); EDANS-DABCYL substrate fluorescence interference, no enzyme, 4 h; solvent 0%, active enzyme control 100%; activation, % at 7 µM;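 active = activation above the all-compound mean plus 3 SD, ignoring values outside control-based bounds, cut at about 4.8% in these data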;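 note: value is the 4 h activation minus the activation read at time zero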
K7 EDANS ctr = counter-screen for kallikrein-7 activators: EDANS-DABCYL interference, dose response | shares compounds with proKLK7 act | EDANS-DABCYL peptide fluorescence interference, no enzyme | EC50, µM | actives 20% (n = 250) | AID 720493;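 active = compounds that raise the fluorescence signal in this interference counterscreen, with EC50 at or below 10 µM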;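 note: intact quenched peptide substrate alone read at 355 nm excitation and 520 nm emission; signal is fluorescence gain from T0 to T4 after four hours at room temperature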
* hit, by the source's call; i = inactive; . = no result given. Hits are enriched below; roughly 4.7% of the tested compounds scored in any of these assays.

SMILES	ADAM17 inh	Pemphigus Ab inh	ADAM10 inh	MPTP inh	rCAG binder	proKLK7 act	KLK7 act conf	EDANS interfere	others
CC(=O)NNC(=O)C(O)(c1ccccc1)c1ccccc1	-3	98	-2	1	-3	0	.	.
CCCN1C(=O)c2ccccc2NC1c1ccc(O)c(OCC)c1 (centres undefined)	-253	89	i	0	0	14*	10	6.7*
CCOC(=O)Cc1c(C)c2ccc(N(CC)CC)cc2oc1=O	i	107	i	1	-5	76*	-7	-26
CS(=O)(=O)c1ccc(Cl)c(NC(=O)C2CCCN(C(=O)c3ccc(Cl)cc3)C2)c1 (centres undefined)	-2	95	0	-1	-2	1	.	.
COc1c2ccoc2nc2c(OC)c(OCC(OC(C)=O)C(C)(C)O)ccc12 (centres undefined)	-356	98	i	-1	-2	18*	13*	13*
CCOC(=O)CNc1c(-c2ccc(Cl)cc2)nc2cnccn12	i	242	i	0	-8	65*	77*	80*
COc1c2ccoc2nc2c(OC)c(OCC(O)C(C)(C)O)ccc12 (centres undefined)	-383	101	i	-1	-2	22*	41*	39*
Nc1ccc2nc(-c3ccccc3)sc2c1	i	109	i	-1	6	63*	63*	68*
CN(Cc1ccccc1)C(=O)OCc1cn(Cc2ccccc2F)nn1	1	.	-1	.	-2	1	.	.
CNC(=S)NNC(=O)c1cccn(Cc2ccc(Cl)cc2Cl)c1=O	-46	.	-243	.	3	15*	30*	42*
COc1cc(NC(=O)Nc2nc(C(N)Cc3ccc(C(F)(F)F)cc3)cs2)cc(OC)c1OC (centres undefined)	8	.	0	4	33	0	.	.
CCOc1ccc2[nH]c3c(N4CCc5ccccc5C4)ncnc3c2c1	-75	99	-148	37	5	-7	.	.
COC(=O)C1=C(C)N(C)C(=NCC2CC2)NC1c1cccc(F)c1 (centres undefined)	-5	.	-6	.	4	0	.	.
CCOC(=O)Cn1nc(C)c(NC(=O)c2ccc(Br)o2)c1C	-3	103	-1	1	-1	0	.	.
CSCCC(NC(C)=O)C(=O)Oc1ccc2c3c(c(=O)oc2c1)CCCC3 (centres undefined)	i	101	i	2	2	53*	61*	66*
COc1ccc(NC(=O)C2Cc3c(-c4ccc(NC(C)=O)cc4)ccnc3O2)cc1OC (centres undefined)	-2	.	0	0	0	1	.	.
O=C(NCCN1CCOCC1)c1ccc2c(c1)N(Cc1ccccc1)C(=O)CS2	-3	99	0	0	6	0	.	.
CC(C)C[C@@H](CN)NC(=O)c1nc[nH]c1C(=O)N[C@@H](C)C(=O)CNC[C@H](C)NC(=O)c1nc[nH]c1C(=O)N[C@@H](Cc1ccccc1)C(=O)O	-6	107	-11	0	-1	0	.	.
COc1ccc(C2Nc3ccccc3C(=O)N2NS(C)(=O)=O)cc1 (centres undefined)	-144	106	-480	0	-2	61*	11	11*
Cc1cccc(C)c1NC(=O)CNC(=O)Cc1c[nH]c2ccccc12	-4	98	2	-1	-1	1	.	.
O=C(Nc1c(-c2ccc(C(F)(F)F)cc2)nc2ncccn12)C1CC1	-270	.	i	.	0	27*	29*	27*
O=C(Nc1nccs1)c1ccc(N2CCOCC2)c([N+](=O)[O-])c1	6	.	0	1	2	13*	1	0
COc1cc(NC(=O)c2c(F)cccc2F)c(Cl)cc1Cl	-1	99	-6	0	1	21*	28*	27*
Cc1cccn2c(=O)c3cc(C(=O)NCCN4CCOCC4)n(C)c3nc12	-443	.	i	-1	0	19*	-49	-38
Cc1ccccc1-c1noc(-c2ccc(Cl)cc2)n1	0	107	5	-2	2	0	.	.
SMILES	ADAM17 inh	Pemphigus Ab inh	ADAM10 inh	MPTP inh	rCAG binder	proKLK7 act	KLK7 act conf	EDANS interfere	others
O=S(=O)(c1cccc(-c2cn3cccnc3n2)c1)N1CCOCC1	i	97	i	-5	6	30*	71*	67*
COc1ccc(-c2cc(C(=O)OCC(=O)NC3CC3)c3ccccc3n2)cc1	-92	90	-312	0	2	16*	11	9.7*
Nc1c([N+](=O)[O-])cc2c3c(cccc13)CC2	-1	.	-4	-1	6	0	.	.
CCc1cc2c(nc1CC)CCCN2CCOC	-100	.	-358	.	5	29*	-10	-10
Cc1c(C(=O)NC(Cc2ccccc2)c2nc3ccccc3[nH]2)cccc1[N+](=O)[O-] (centres undefined)	0	100	8	37	1	0	.	.
COc1ccc(NC(=O)N(C)C[C@@H]2Oc3cc(C#CCN(C)C)ccc3S(=O)(=O)N([C@H](C)CO)C[C@H]2C)cc1	-4	.	-18	-1	7	0	.	.
COCCCN1C(=O)C(CC(=O)NC2CCCCC2)CC(C(=O)N2CCCCCC2)=C1C (centres undefined)	-1	.	7	1	1	83*	0	-1
COc1ccc2nc(-c3ccc(Cl)cc3)cc(C(=O)O)c2c1	i	91	i	2	15	25*	27*	44*
CCOC(=O)c1c(-c2cccs2)csc1NC(=O)CN(CC)CC	6	108	9	9	4	1	.	.
CCCc1cc(NCCOCCO)n2c(nc3ccccc32)c1C#N	i	96	i	1	1	45*	42*	27*	K7 EDANS ctr=>70
CCOc1ccc(CCNC(=O)COC(=O)c2cccnc2OCC)cc1OCC	-5	101	-2	-1	-9	0	.	.
COc1ccc(/C=N/NC(=O)c2cc3c(ccc4ccccc43)o2)cc1OC	-57	123	-219	-1	4	43*	58*	4.5*	K7 EDANS ctr=>69
COC(=O)c1cc2c(c3c4ccccc4n(S(=O)(=O)c4ccccc4)c13)C(=O)N(C)C2	-4	.	-17	.	8	1	.	.
COC(=O)C1=CNC=C(C(=O)OC)C1c1ccc(Cl)cc1	i	.	i	5	2	14*	81*	80*
COc1ccc(NC(C)=O)cc1NC(C)C(=O)Nc1ccc(S(=O)(=O)N2CCCCC2)cc1 (centres undefined)	3	96	-5	0	5	1	.	.
COCCN(CCOC)c1cc(C)c(C#N)c2nc3ccccc3n12	-162	110	-453	1	-6	39*	61*	50*	K7 EDANS ctr=i

Screening results as filed in PubChem BioAssay.
